Results taken from paper PMC7826789 (International Journal of Molecular Sciences, 2021).

Columns and labels:
[1] = tested on: T1, PIP5K2B; settings: Compound Concentration (nM):1000
T1 construct: gene PIP4K2B

[2] = tested on: T2, PIP5K2C; settings: Compound Concentration (nM):1000
T2 construct: gene PIP4K2C

[3] = tested on: T3, PKAC-alpha; settings: Compound Concentration (nM):1000
T3 construct: gene PRKACA

[4] = tested on: T4, PKAC-beta; settings: Compound Concentration (nM):1000
T4 construct: gene PRKACB

[5] = tested on: PKMYT1; settings: Compound Concentration (nM):1000
[6] = tested on: PKN1; settings: Compound Concentration (nM):1000
[7] = tested on: PKN2; settings: Compound Concentration (nM):1000
[8] = tested on: PKNB(M.tuberculosis); settings: 1 µM
[9] = tested on: PLK1; settings: Compound Concentration (nM):1000
[10] = tested on: PLK2; settings: Compound Concentration (nM):1000
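Also: KINOMEscan scanMAX binding as percent activity remaining versus control; lower means stronger binding.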

Cc1cc(O)cc(C)c1/C=C/c1cncc(C(N)=O)c1 [GW435821X]
Percent Control [1]: 100% | Percent Control [2]: 84% | Percent Control [3]: 100% | Percent Control [4]: 100% | Percent Control [5]: 74% | Percent Control [6]: 100% | Percent Control [7]: 65% | Percent Control [8]: 99% | Percent Control [9]: 100% | Percent Control [10]: 93%

CCc1ccc(Oc2nccc(-c3c(-c4ccc(F)cc4)ncn3C3CCNCC3)n2)cc1 [SB-242719]
Percent Control [1]: 100% | Percent Control [2]: 100% | Percent Control [3]: 36% | Percent Control [4]: 31% | Percent Control [5]: 89% | Percent Control [6]: 94% | Percent Control [7]: 91% | Percent Control [8]: 81% | Percent Control [9]: 98% | Percent Control [10]: 77%

COc1cc(/C=N/Nc2ncnc3[nH]ncc23)ccc1O [GW578748X]
Percent Control [1]: 74% | Percent Control [2]: 24% | Percent Control [3]: 100% | Percent Control [4]: 100% | Percent Control [5]: 100% | Percent Control [6]: 100% | Percent Control [7]: 100% | Percent Control [8]: 50% | Percent Control [9]: 84% | Percent Control [10]: 31%

Cl.c1ccc(Cc2nc3ccc(Nc4ncnc5ccccc45)cc3[nH]2)cc1 [GR269666A]
Percent Control [1]: 100% | Percent Control [2]: 71% | Percent Control [3]: 100% | Percent Control [4]: 100% | Percent Control [5]: 100% | Percent Control [6]: 92% | Percent Control [7]: 100% | Percent Control [8]: 100% | Percent Control [9]: 80% | Percent Control [10]: 100%

COc1cc2ncnc(Nc3ccc4c(cnn4Cc4ccccc4)c3)c2cc1OC.Cl [GW282449A]
Percent Control [1]: 100% | Percent Control [2]: 73% | Percent Control [3]: 100% | Percent Control [4]: 37% | Percent Control [5]: 100% | Percent Control [6]: 100% | Percent Control [7]: 100% | Percent Control [8]: 100% | Percent Control [9]: 91% | Percent Control [10]: 100%

Cl.O=C(Nc1ccc(Oc2ccc3[nH]c(NC(=O)c4ccccc4)nc3c2)cc1)Nc1cc(C(F)(F)F)ccc1F [GW709042A]
Percent Control [1]: 100% | Percent Control [2]: 97% | Percent Control [3]: 100% | Percent Control [4]: 100% | Percent Control [5]: 100% | Percent Control [6]: 100% | Percent Control [7]: 60% | Percent Control [8]: 88% | Percent Control [9]: 100% | Percent Control [10]: 98%

COc1cccc(-n2ncc3c(N/N=C/c4ccncc4)ncnc32)c1 [GW784752X]
Percent Control [1]: 91% | Percent Control [2]: 19% | Percent Control [3]: 100% | Percent Control [4]: 99% | Percent Control [5]: 100% | Percent Control [6]: 100% | Percent Control [7]: 100% | Percent Control [8]: 100% | Percent Control [9]: 88% | Percent Control [10]: 94%

COc1ccc2cc(-c3c(-c4ccncc4)nc(-c4ccc(S(C)(=O)=O)cc4C)n3C)ccc2c1 [SB-633825]
Percent Control [1]: 83% | Percent Control [2]: 73% | Percent Control [3]: 96% | Percent Control [4]: 65% | Percent Control [5]: 89% | Percent Control [6]: 86% | Percent Control [7]: 100% | Percent Control [8]: 83% | Percent Control [9]: 63% | Percent Control [10]: 89%

COc1cc2ncn(-c3cc(O[C@H](C)c4ccccc4Cl)c(C(N)=O)s3)c2cc1OC [GSK237701A]
Percent Control [1]: 15% | Percent Control [2]: 20% | Percent Control [3]: 100% | Percent Control [4]: 96% | Percent Control [5]: 100% | Percent Control [6]: 100% | Percent Control [7]: 83% | Percent Control [8]: 62% | Percent Control [10]: 1.8%

NS(=O)(=O)c1ccc(N/N=C2\C(=O)Nc3ccc(C(=O)NCc4ccncc4)cc32)cc1 [GW300657X]
Percent Control [1]: 100% | Percent Control [2]: 51% | Percent Control [3]: 100% | Percent Control [4]: 100% | Percent Control [5]: 83% | Percent Control [6]: 100% | Percent Control [7]: 81% | Percent Control [8]: 100% | Percent Control [9]: 74% | Percent Control [10]: 90%

COc1ccc2[nH]c3c4[nH]c5ccc(OC)cc5c4c4c(c3c2c1)C(=O)NC4=O [GW296115X]
Percent Control [1]: 100% | Percent Control [2]: 28% | Percent Control [3]: 87% | Percent Control [4]: 89% | Percent Control [5]: 97% | Percent Control [6]: 42% | Percent Control [7]: 52% | Percent Control [8]: 67% | Percent Control [9]: 90% | Percent Control [10]: 95%
